# Measured values from the supplement of paper PMC8728848.
# This excerpt belongs to a sample that is enriched for the strongest signals.
# How the values were obtained:
# Experiment in all cases: glycan array binding signal (z-score within array); higher = stronger binding
# Settings in all cases: glycan notation: IUPAC condensed, linker removed
# [1] = target: Fuc(a1-2)Gal(b1-3)GlcNAc(b1-2)Man(a1-3)[Fuc(a1-2)Gal(b1-3)GlcNAc(b1-2)Man(a1-6)]Man(b1-4)GlcNAc(b1-4)[Fuc(a1-6)]GlcNAc
# How it was run: (§1)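 Glycan array data were curated from 3228 arrays in the Consortium for Functional Glycomics database and kept only where the protein sequence was available. Glycan names were converted to IUPAC-condensed notation, and columns mapping to the same glycan were averaged. The binding signal is a within-array Z-score, averaged across arrays of the same protein sequence at different concentrations or buffers and across linkers. Negative Z-scores can be read as non-binding.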
# [2] = target: Fuc(a1-2)Gal(b1-4)GlcNAc(b1-3)Gal(b1-4)GlcNAc(b1-2)Man(a1-3)[Fuc(a1-2)Gal(b1-4)GlcNAc(b1-3)Gal(b1-4)GlcNAc(b1-2)Man(a1-6)]Man(b1-4)GlcNAc(b1-4)GlcNAc
# How it was run: as §1
# [3] = target: Fuc(a1-2)Gal(b1-4)GlcNAc(b1-3)GalNAc
# How it was run: as §1
# [4] = target: Fuc(a1-2)Gal(b1-4)[Fuc(a1-3)]GlcNAc(b1-2)[Fuc(a1-2)Gal(b1-4)[Fuc(a1-3)]GlcNAc(b1-4)]Man(a1-3)[Fuc(a1-2)Gal(b1-4)[Fuc(a1-3)]GlcNAc(b1-2)Man(a1-6)]Man(b1-4)GlcNAc(b1-4)GlcNAc
# How it was run: as §1
# [5] = target: Fuc(a1-2)Gal(b1-4)[Fuc(a1-3)]GlcNAc(b1-3)Gal(b1-4)[Fuc(a1-3)]GlcNAc(b1-3)Gal(b1-4)[Fuc(a1-3)]GlcNAc
# How it was run: as §1
# [6] = target: Fuc(a1-2)Gal6S(b1-4)Glc6S
# How it was run: as §1
# [7] = target: Fuc(a1-2)[Gal(a1-3)]Gal(b1-4)GlcNAc(b1-2)Man(a1-3)[Fuc(a1-2)[Gal(a1-3)]Gal(b1-4)GlcNAc(b1-2)Man(a1-6)]Man(b1-4)GlcNAc(b1-4)[Fuc(a1-6)]GlcNAc
# How it was run: as §1
# [8] = target: Gal(a1-3)Gal(b1-4)GlcNAc(b1-2)Man
# How it was run: as §1
# [9] = target: Gal(b1-3)GalNAc(a1-3)[Fuc(a1-2)]Gal(b1-4)GlcNAc
# How it was run: as §1
# Gal(b1-3)GalNAc(b1-3)Gal = target: Gal(b1-3)GalNAc(b1-3)Gal
# How it was run: as §1
# Gal(b1-3)GlcNAc = target: Gal(b1-3)GlcNAc
# How it was run: as §1
# [10] = target: Gal(b1-3)GlcNAc(b1-2)Man(a1-3)[GlcNAc(b1-4)][Gal(b1-3)GlcNAc(b1-2)Man(a1-6)]Man(b1-4)GlcNAc(b1-4)GlcNAc
# How it was run: as §1
# [11] = target: Gal(b1-3)[GlcNAc(b1-6)]GalNAc
# How it was run: as §1
# [12] = target: Gal(b1-4)GlcNAc(b1-2)Man(a1-3)[Gal(b1-4)GlcNAc(b1-2)Man(a1-6)][GlcNAc(b1-4)]Man(b1-4)GlcNAc(b1-4)[Fuc(a1-6)]GlcNAc
# How it was run: as §1
# [13] = target: Gal(b1-4)GlcNAc(b1-2)Man(a1-3)[Man(a1-6)]Man(b1-4)GlcNAc(b1-4)GlcNAc
# How it was run: as §1
# [14] = target: Gal(b1-4)GlcNAc(b1-3)Gal(b1-4)GlcNAc(b1-2)Man(a1-3)[Gal(b1-4)GlcNAc(b1-3)Gal(b1-4)GlcNAc(b1-2)Man(a1-6)]Man(b1-4)GlcNAc(b1-4)GlcNAc
# How it was run: as §1
# Gal(b1-6)Gal = target: Gal(b1-6)Gal
# How it was run: as §1
# [15] = target: Gal3S(b1-3)[Fuc(a1-4)]GlcNAc
# How it was run: as §1
# [16] = target: Gal3S(b1-4)[Fuc(a1-3)]GlcNAc
# How it was run: as §1
# Gal6S(b1-3)GlcNAc = target: Gal6S(b1-3)GlcNAc
# How it was run: as §1
# GalNAc4S6S(b1-4)GlcNAc = target: GalNAc4S6S(b1-4)GlcNAc
# How it was run: as §1
# GlcA(b1-6)Gal = target: GlcA(b1-6)Gal
# How it was run: as §1
# [17] = target: GlcNAc(a1-4)Gal(b1-4)GlcNAc
# How it was run: as §1
binder,measurement,setting,value
"SAOUHSC 02783 (Staphylococcus aureus), Q5HD69 (protein) MIHSKKLTLGICLVLLIILIVGYVIMTKTNGRNAQIKDTFNQTLKLYPTKNLDDFYDKEGFRDQEFKKGDKGTWIVNSEMVIEPKGKDMETRGMVLYINRNTRTTKGYYFISEMTDDSNGRPKDDEKRYPVKMEHNKIIPTKPLPNDKLKKEIENFKFFVQYGNFKDINDYKDGDISYNPNVPSYSAKYQLNNDDYNVQQLRKRYDIPTKQAPKLLLKGDGDLKGSSVGSRSLEFTFVENKEENIYFTDSVQYTPSEDTRYESN",glycan array binding signal (z-score),[1],2.61
same,glycan array binding signal (z-score),[2],-0.248
same,glycan array binding signal (z-score),[3],0.108
same,glycan array binding signal (z-score),[4],4.52
same,glycan array binding signal (z-score),[5],-0.71
same,glycan array binding signal (z-score),[6],0.515
same,glycan array binding signal (z-score),[7],-1.39
same,glycan array binding signal (z-score),[8],-0.596
same,glycan array binding signal (z-score),[9],-1.73
same,glycan array binding signal (z-score),Gal(b1-3)GalNAc(b1-3)Gal,-0.932
same,glycan array binding signal (z-score),Gal(b1-3)GlcNAc,0.236
same,glycan array binding signal (z-score),[10],3.09
same,glycan array binding signal (z-score),[11],-0.308
same,glycan array binding signal (z-score),[12],-0.077
same,glycan array binding signal (z-score),[13],5.18
same,glycan array binding signal (z-score),[14],2.58
same,glycan array binding signal (z-score),Gal(b1-6)Gal,0.805
same,glycan array binding signal (z-score),[15],-0.32
same,glycan array binding signal (z-score),[16],-0.324
same,glycan array binding signal (z-score),Gal6S(b1-3)GlcNAc,-0.599
same,glycan array binding signal (z-score),GalNAc4S6S(b1-4)GlcNAc,-0.245
same,glycan array binding signal (z-score),GlcA(b1-6)Gal,2.83
same,glycan array binding signal (z-score),[17],-0.454
